Test [1] concerns the target human Casein Kinase 1-delta (CK1D), CSNK1D (gene 1453) (UniProt P48730). Briefly: NVS_ENZ_hCK1D: NovaScreen (NVS) Enzymatic Assay for human Casein Kinase 1-delta (CK1D) (AID 2283148). A digest of the protocol: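 Recombinant human CK1-delta, cell-free; fluorescent substrate with electrophoretic mobility-shift separation of product, read 1 h after dosing. Single 25 uM duplicate screen, then concentration-response up to 50 uM; loss of signal vs DMSO.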

Test [2] deals with human Ephrin type-B Receptor 1 (EphB1), EPHB1 (gene 2047) (UniProt P54762). As to the kind of experiment: NVS_ENZ_hEphB1: NovaScreen (NVS) Enzymatic Assay for human Ephrin type-B Receptor 1 (EphB1) (AID 2283154). A digest of the protocol: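 Cell-free kinase assay with recombinant enzyme, fluorescent substrate and electrophoretic mobility-shift separation of substrate and product; read 1 h after dosing. Single-concentration duplicate screen at 25 uM; loss of signal versus DMSO baseline.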
Sequence of human Ephrin type-B Receptor 1 (EphB1), EPHB1 (gene 2047) (P54762 whole entry, looked up): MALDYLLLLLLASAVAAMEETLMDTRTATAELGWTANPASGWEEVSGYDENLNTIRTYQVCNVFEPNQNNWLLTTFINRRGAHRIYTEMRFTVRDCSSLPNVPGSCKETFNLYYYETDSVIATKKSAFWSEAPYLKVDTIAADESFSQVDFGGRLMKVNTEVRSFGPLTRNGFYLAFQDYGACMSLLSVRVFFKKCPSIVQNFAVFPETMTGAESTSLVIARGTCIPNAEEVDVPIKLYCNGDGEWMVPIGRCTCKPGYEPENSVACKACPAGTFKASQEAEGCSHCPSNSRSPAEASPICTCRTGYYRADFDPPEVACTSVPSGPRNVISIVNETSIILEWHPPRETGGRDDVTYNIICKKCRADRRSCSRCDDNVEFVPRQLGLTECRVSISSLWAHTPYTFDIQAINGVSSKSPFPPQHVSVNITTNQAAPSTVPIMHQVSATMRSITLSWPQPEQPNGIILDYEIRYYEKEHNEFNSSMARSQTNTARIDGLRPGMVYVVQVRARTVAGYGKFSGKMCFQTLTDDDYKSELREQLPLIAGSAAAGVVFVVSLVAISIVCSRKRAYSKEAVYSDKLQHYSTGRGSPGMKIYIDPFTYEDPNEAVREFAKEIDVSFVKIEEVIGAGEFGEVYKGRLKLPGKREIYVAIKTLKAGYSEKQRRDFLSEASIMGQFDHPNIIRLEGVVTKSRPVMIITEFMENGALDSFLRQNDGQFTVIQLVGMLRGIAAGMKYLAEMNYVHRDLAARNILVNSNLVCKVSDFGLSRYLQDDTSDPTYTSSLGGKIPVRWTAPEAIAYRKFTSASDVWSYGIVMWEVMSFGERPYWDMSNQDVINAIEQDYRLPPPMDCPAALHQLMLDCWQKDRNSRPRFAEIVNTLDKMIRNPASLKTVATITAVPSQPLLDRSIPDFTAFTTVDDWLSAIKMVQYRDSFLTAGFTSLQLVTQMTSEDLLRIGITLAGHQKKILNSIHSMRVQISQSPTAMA

Test [3] concerns the target human Esterase Plasma (ES), BCHE (gene 590) (UniProt P06276). As to the kind of experiment: NVS_ENZ_hES: NovaScreen (NVS) Enzymatic Assay for human Esterase Plasma (ES) (AID 2283157). A digest of the protocol:
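Esterase from human plasma, cell-free, colorimetric absorbance read 0.25 h after dosing. Screened at 25 uM in duplicate, with threshold-passing chemicals run in concentration-response up to 50 uM; loss of signal fitted versus DMSO.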

Test [4] addresses human Caspase 8 (CASP8), CASP8 (gene 841) (UniProt Q14790). Briefly: NVS_ENZ_hCASP8: NovaScreen (NVS) Enzymatic Assay for human Caspase 8 (CASP8) (AID 2283146). A digest of the protocol: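 E. coli-expressed enzyme was used in a cell-free fluorogenic substrate assay read 1 h after dosing. Loss of signal was scored relative to DMSO, and the primary screen was run in duplicate at 25 uM.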

The target in test [5] is human Ephrin type-A Receptor 2 (EphA2), EPHA2 (gene 1969) (UniProt P29317). As to the kind of experiment: NVS_ENZ_hEphA2: NovaScreen (NVS) Enzymatic Assay for human Ephrin type-A Receptor 2 (EphA2) (AID 2283155). A digest of the protocol:
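Cell-free recombinant EphA2 kinase with specific substrate, 1 h, fluorescence with electrophoretic mobility-shift separation of substrate and product. Primary screen at 25 uM in duplicate; hits retested in singleton concentration-response up to 50 uM, referenced to DMSO.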

The target in test [6] is human Ephrin type-B Receptor 2 (EphB2), EPHB2 (gene 2048) (UniProt P29323). As to the kind of experiment: NVS_ENZ_hEphB2: NovaScreen (NVS) Enzymatic Assay for human Ephrin type-B Receptor 2 (EphB2) (AID 2283156). The procedure: NVS_ENZ_hEphB2 is a biochemical, single-readout assay that uses extracted gene-proteins in a cell-free assay. Measurements were taken 1 hour after chemical dosing in a 384-well plate.NVS_ENZ_hEphB2 is one of one assay component(s) measured or calculated from the NVS_ENZ_hEphB2 assay. It is designed to make measurements of enzyme activity, a form of enzyme reporter, as detected with fluorescence intensity signals by Fluorescence and electrophoretic mobility shift technology.Data from the assay component NVS_ENZ_hEphB2 was analyzed into 1 assay endpoint. This assay endpoint, NVS_ENZ_hEphB2, was analyzed in the positive analysis fitting direction relative to DMSO as the negative control and baseline of activity. Using a type of enzyme reporter, loss-of-signal activity can be used to understand changes in the enzymatic activity as they relate to the gene EPHB2. Furthermore, this assay endpoint can be referred to as a primary readout, because this assay has produced multiple assay endpoints where this one serves a enzymatic activity function. To generalize the intended target to other relatable targets, this assay endpoint is annotated to the kinase intended target family, where the subfamily is receptor tyrosine kinase. […]

Test [7] concerns the target human Ephrin type-A Receptor 1 (EphA1), EPHA1 (gene 2041) (UniProt P21709). Briefly: NVS_ENZ_hEphA1: NovaScreen (NVS) Enzymatic Assay for human Ephrin type-A Receptor 1 (EphA1) (AID 2283158).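 Also: activity is signal loss versus DMSO meaning EphA1 kinase inhibition.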 A digest of the protocol: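 Cell-free kinase activity with recombinant protein, 1 hour after dosing; product separated by electrophoretic mobility shift, fluorescence read. Primary screen at 25 uM in duplicate; hits run as concentration-response up to 50 uM, relative to DMSO.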

Test [8] deals with human Casein Kinase 2- alpha 2 beta 2 (CK2a2b2), CSNK2A1 (gene 1457) (UniProt P68400). Briefly: NVS_ENZ_hCK2a2b2: NovaScreen (NVS) Enzymatic Assay for human Casein Kinase 2- alpha 2 beta 2 (CK2a2b2) (AID 2283147). A digest of the protocol: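 Cell-free recombinant CK2 α2β2 holoenzyme with a fluorescent peptide substrate; product separated by electrophoretic mobility shift and read 1 h after dosing. Single-point screen at 25 uM in duplicate; actives were followed with concentration-response up to 50 uM versus DMSO.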
Sequence of human Casein Kinase 2- alpha 2 beta 2 (CK2a2b2), CSNK2A1 (gene 1457) (P68400 whole entry, looked up): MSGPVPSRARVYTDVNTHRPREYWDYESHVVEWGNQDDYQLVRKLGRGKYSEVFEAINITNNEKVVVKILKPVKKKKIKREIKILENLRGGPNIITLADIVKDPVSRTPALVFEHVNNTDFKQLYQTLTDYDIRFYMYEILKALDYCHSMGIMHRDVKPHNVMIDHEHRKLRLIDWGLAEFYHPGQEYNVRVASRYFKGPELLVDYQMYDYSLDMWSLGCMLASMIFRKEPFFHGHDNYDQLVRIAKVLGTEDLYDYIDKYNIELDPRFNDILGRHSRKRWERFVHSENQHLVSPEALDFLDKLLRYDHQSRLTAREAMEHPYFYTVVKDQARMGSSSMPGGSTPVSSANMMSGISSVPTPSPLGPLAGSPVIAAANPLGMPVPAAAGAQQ

The target in test [9] is human Dual Specificity Protein Phosphatase 3 (DUSP3), DUSP3 (gene 1845) (UniProt P51452). As to the kind of experiment: NVS_ENZ_hDUSP3: NovaScreen (NVS) Enzymatic Assay for human Dual Specificity Protein Phosphatase 3 (DUSP3) (AID 2283152).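 Also: phosphatase activity of recombinant human DUSP3 on a fluorogenic substrate without cells.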 A digest of the protocol:
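Cell-free assay with recombinant human DUSP3 and fluorogenic substrate, read by fluorescence intensity. Primary screen ran duplicate at 25 uM; actives followed up in concentration series; loss of signal versus DMSO scored.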

For test [10], the target named is human Elastase, ELANE (gene 1991) (UniProt P08246). Briefly: NVS_ENZ_hElastase: NovaScreen (NVS) Enzymatic Assay for human Elastase (AID 2283153). A digest of the protocol: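 Cell-free elastase from human neutrophils, 1.5 h after dosing, activity read by absorbance. Primary screen in duplicate at 25 uM; hits (e.g., 30% inhibition) rerun in singleton concentration-response up to 50 uM, fitted versus DMSO.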
Sequence of human Elastase, ELANE (gene 1991) (P08246 whole entry, looked up): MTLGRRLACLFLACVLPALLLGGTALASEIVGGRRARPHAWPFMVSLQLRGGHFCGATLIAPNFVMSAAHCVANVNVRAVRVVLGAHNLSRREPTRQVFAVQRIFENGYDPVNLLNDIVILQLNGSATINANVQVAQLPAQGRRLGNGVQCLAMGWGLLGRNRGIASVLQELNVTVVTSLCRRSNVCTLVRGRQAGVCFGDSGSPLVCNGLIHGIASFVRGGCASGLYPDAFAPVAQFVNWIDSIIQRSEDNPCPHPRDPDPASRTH

The structures appear in SMILES notation. “And” between values parts separate entries of the source, which are not always exact repeats. Equal values may be shown once. Records with an inconclusive call do not appear. More than one record can exist for a structure, and the calls need not agree. The source made the active and inactive calls. The calls were made as follows: active = hit-call score of the fitted dose curve at least 0.9, where 1 is the maximum; inconclusive = response in the unintended direction; inactive = score below 0.9.

Consider 28 compounds from PubChem BioAssay (EPA / NIEHS).

Sequence of human Ephrin type-A Receptor 1 (EphA1), EPHA1 (gene 2041) (P21709 whole entry, looked up): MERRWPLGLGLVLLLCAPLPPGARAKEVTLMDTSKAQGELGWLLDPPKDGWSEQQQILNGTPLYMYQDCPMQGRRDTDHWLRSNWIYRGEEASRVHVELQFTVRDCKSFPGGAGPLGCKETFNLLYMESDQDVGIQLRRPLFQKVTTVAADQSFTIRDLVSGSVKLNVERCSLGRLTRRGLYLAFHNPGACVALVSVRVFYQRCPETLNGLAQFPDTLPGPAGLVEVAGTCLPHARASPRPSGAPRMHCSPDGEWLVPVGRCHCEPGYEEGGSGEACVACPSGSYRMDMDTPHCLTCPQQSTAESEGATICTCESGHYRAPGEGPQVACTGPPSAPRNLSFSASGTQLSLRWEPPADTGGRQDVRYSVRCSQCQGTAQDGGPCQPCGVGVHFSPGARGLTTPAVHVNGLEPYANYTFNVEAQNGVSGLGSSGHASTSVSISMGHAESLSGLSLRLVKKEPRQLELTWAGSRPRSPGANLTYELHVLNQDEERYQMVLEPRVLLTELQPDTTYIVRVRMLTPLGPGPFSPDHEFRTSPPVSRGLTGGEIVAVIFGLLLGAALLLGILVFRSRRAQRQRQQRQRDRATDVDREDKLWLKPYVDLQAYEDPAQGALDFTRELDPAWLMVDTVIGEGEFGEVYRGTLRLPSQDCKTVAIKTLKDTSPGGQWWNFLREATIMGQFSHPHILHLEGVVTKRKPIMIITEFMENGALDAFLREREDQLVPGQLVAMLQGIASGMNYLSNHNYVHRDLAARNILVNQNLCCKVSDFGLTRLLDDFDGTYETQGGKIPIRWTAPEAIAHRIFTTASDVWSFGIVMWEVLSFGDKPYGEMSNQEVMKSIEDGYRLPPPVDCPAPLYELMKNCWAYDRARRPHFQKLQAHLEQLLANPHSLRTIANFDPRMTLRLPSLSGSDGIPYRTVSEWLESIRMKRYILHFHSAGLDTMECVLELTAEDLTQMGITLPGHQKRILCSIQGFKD
Sequence of human Dual Specificity Protein Phosphatase 3 (DUSP3), DUSP3 (gene 1845) (P51452 whole entry, looked up): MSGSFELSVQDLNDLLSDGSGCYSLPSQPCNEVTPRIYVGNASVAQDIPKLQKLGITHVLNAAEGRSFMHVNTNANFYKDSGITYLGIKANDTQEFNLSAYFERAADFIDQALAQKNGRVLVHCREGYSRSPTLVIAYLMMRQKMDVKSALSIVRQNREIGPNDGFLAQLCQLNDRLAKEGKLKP
Sequence of human Ephrin type-A Receptor 2 (EphA2), EPHA2 (gene 1969) (P29317 whole entry, looked up): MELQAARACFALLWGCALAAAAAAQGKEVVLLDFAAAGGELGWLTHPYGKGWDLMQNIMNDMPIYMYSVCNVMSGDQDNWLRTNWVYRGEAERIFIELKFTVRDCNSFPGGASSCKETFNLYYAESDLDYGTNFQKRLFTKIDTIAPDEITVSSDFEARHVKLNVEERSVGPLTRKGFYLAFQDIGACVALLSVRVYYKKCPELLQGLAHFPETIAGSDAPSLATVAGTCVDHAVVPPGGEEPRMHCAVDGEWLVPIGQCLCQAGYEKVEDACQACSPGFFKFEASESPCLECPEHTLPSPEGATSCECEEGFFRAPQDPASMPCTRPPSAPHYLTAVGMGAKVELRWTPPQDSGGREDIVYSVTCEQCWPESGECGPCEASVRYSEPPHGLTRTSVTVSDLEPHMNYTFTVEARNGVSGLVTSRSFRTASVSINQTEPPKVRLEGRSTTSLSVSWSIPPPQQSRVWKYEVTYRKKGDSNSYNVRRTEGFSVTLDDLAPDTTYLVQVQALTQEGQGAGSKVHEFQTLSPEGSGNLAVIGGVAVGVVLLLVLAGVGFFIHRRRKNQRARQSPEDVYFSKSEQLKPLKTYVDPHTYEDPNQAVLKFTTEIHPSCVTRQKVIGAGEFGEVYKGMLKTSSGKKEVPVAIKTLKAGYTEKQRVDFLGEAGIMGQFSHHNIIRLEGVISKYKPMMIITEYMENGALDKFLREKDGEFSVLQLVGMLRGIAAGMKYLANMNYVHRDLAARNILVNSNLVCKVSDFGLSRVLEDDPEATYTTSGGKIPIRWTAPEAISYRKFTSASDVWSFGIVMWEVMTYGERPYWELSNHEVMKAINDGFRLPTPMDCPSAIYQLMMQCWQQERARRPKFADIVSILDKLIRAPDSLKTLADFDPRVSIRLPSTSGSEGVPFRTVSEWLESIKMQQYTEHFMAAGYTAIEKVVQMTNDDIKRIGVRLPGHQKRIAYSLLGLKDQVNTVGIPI
Sequence of human Esterase Plasma (ES), BCHE (gene 590) (P06276 whole entry, looked up): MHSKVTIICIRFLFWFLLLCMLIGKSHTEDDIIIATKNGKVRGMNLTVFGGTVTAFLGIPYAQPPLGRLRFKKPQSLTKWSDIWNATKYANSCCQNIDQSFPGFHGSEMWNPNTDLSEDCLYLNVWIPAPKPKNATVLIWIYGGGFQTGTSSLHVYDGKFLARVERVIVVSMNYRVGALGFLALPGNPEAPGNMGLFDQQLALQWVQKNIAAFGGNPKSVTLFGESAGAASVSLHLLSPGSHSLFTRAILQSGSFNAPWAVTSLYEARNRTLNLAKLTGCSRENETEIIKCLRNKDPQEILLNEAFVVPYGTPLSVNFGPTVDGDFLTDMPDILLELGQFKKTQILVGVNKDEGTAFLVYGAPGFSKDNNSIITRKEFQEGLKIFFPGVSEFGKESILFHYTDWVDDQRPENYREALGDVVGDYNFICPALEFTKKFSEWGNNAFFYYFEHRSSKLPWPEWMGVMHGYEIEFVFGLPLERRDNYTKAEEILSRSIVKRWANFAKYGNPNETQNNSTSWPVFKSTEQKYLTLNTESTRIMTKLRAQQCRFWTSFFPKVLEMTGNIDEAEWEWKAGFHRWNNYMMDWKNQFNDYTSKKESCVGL
Sequence of human Caspase 8 (CASP8), CASP8 (gene 841) (Q14790 whole entry, looked up): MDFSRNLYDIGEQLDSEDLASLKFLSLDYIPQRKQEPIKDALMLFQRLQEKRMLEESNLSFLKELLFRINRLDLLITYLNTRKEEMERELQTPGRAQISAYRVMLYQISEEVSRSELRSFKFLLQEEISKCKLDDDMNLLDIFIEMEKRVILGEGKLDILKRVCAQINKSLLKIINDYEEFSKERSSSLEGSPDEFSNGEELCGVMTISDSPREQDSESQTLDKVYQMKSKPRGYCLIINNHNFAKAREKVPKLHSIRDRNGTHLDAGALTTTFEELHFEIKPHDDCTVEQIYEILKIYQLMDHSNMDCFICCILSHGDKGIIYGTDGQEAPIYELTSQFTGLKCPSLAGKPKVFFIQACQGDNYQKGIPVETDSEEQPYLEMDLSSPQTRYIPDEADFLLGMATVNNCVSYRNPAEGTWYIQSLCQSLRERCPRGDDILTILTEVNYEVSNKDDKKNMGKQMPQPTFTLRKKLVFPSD

Regarding `CCCCC(CC)COC(=O)c1ccccc1C(=O)OCC(CC)CCCC` (stereo not drawn), in test [1], the result was inactive.
For the compound `C=CC1(C)OC(=O)N(c2cc(Cl)cc(Cl)c2)C1=O` (stereo not drawn), in test [2], the compound was called inactive.
As to `CCCCOC(=O)c1ccccc1C(=O)OCCCC`, the result in test [2] was inactive. In addition, in test [3], the concentration at half-maximal activity (AC50) was 11 µM (active) and the outcome was inactive.
Turning to `Fc1ccc(Oc2ccnc3cc(Cl)cc(Cl)c23)cc1`, in test [4], the compound was classed as inactive.
With `CCCN(CCC)c1c([N+](=O)[O-])cc(S(N)(=O)=O)cc1[N+](=O)[O-]`, the compound was classed as inactive in test [1], in [5], in [6] and in test [7].
In the case of `CNC(=S)S`, the call in [4], in test [8], in [1], in [9] and in test [10] was inactive.
As for `Oc1ccccc1-c1ccccc1`, the call in [10] was inactive.
Take `CO/C=C(/C(=O)OC)c1ccccc1Oc1cc(Oc2ccccc2C#N)ncn1`: the compound was called inactive in test [9], in test [10] and in [5]. Also, the AC50 in [3] is 26.3 µM (active) and 26.4 µM (active) and 10 µM (active).
Take `CCOC(=O)C(Cl)Cc1cc(-n2nc(C)n(C(F)F)c2=O)c(F)cc1Cl` (stereo not drawn): the call in [9] and in test [3] was inactive.
On to `CNC(=O)ON=CC(C)(C)SC`, for which the AC50 in test [3] was 11.1 µM (active).
Take `CON(C)C(=O)Nc1ccc(Cl)c(Cl)c1`: the result in test [8] was inactive.
For `COC(=O)C(C)Oc1ccc(Oc2ccc(Cl)cc2Cl)cc1` (stereo not drawn), in test [2], the call was inactive.
On to `CCc1nn(C)c(C(=O)NCc2ccc(C(C)(C)C)cc2)c1Cl`, for which the call in test [9] was inactive.
On to `Cc1ccc(-c2c(Cl)nc(C#N)n2S(=O)(=O)N(C)C)cc1`, for which, in test [8], the half-maximal activity concentration (AC50) was 6.49 µM (active). The compound was called inactive in test [1], in test [5] and in [7].
Consider `O=C(O)COc1nc(Cl)c(Cl)cc1Cl`, for which the AC50 in test [8] is 13.9 µM (active).
As for `COc1ccc(C(c2ccc(OC)cc2)C(Cl)(Cl)Cl)cc1`, the compound was classed as inactive in test [2].
In the case of `CCNc1nc(Cl)nc(NCC)n1`, the result in test [1] was inactive.
Regarding `CC1=C(C(=O)Nc2ccccc2)SCCO1`, the AC50 in [3] is 23.6 µM (active).
For the compound `CCCCNC(=O)n1c(NC(=O)OC)nc2ccccc21`, the outcome in test [1], in [10] and in [2] was inactive.
Consider `CC1COC(Cn2cncn2)(c2ccc(Oc3ccc(Cl)cc3)cc2Cl)O1` (stereo not drawn), for which the call in [9] and in test [2] was inactive.
Turning to `COC(=O)C=C(C)OP(=O)(OC)OC`, in test [10], the outcome was inactive. For the same compound, the AC50 in test [3] is 13.4 µM (active).
Turning to `CS/C(C)=N/OC(=O)N(C)SN(C)C(=O)O/N=C(\C)SC`, in test [3], the half-maximal activity concentration (AC50) was 3.07 µM (active).
Take `COc1cnc(OC)n2nc(NS(=O)(=O)c3c(OCC(F)F)cccc3C(F)(F)F)nc12`: the compound was called inactive in test [7].
Regarding `CCNc1nc(Cl)nc(NC(C)C)n1`, the compound was called inactive in test [1].
For the compound `COP(N)(=O)SC` (stereo not drawn), in [6], the compound was called inactive.
Turning to `COP(=S)(OC)Oc1nc(Cl)c(Cl)cc1Cl`, the call in [10] and in [3] was inactive.
On to `Cc1cc(Cl)ccc1OCC(=O)O`, for which the AC50 in test [8] is 16.2 µM (active).
`N#Cc1cc(Br)c(O)c(Br)c1`: the result in [4], in [2], in [5] and in test [7] was inactive. The AC50 in test [8] is 13 µM (active).
